Experimental data published in PubChem BioAssay (Tox21).
Results filed as inconclusive are left out. Calls of active or inactive are those of the source. Unless noted, calls follow the shape of the full dose curve.

Legend:
[1] = Nuclear factor erythroid 2-related factor 2/antioxidant responsive element (Nrf2/ARE) small molecule agonists: qHTS cell viability counter screen in human keratinocytes (AID 1919968; active = well fitted curve in the direction sought with a large enough effect in the repeat runs; an effect the other way counts as inactive or inconclusive; also: nearly all actives have a fitted effect of over 55% in size; also: potency is read from the fitted curve at half-maximal effect)
Procedure, shortened: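 Measured as CellTiter-Fluor fluorescence, this readout tracks cytotoxicity in the same wells as the ARE-luciferase screen. HaCaT reporter cells (1,500/well) received compounds after a 5 h pre-incubation and were exposed for 23 h.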

[2] = Nuclear factor erythroid 2-related factor 2/antioxidant responsive element (Nrf2/ARE) small molecule agonists: luciferase reporter gene qHTS assay in human keratinocytes (AID 1919969); also: nearly all actives have a fitted effect of over 35% in size; also: potency is read from the fitted curve at half-maximal effect
[3] = target: Gonadotropin-releasing hormone receptor (Homo sapiens) (UniProt P30968); assay: Human gonadotropin-releasing hormone receptor (GnRHR) small molecule agonists, calcium flux assay in GnRHR-HEK293 cells (AID 1920063); also: nearly all actives have a fitted effect of over 35% in size
Sequence of Gonadotropin-releasing hormone receptor (Homo sapiens) (P30968 whole entry, looked up): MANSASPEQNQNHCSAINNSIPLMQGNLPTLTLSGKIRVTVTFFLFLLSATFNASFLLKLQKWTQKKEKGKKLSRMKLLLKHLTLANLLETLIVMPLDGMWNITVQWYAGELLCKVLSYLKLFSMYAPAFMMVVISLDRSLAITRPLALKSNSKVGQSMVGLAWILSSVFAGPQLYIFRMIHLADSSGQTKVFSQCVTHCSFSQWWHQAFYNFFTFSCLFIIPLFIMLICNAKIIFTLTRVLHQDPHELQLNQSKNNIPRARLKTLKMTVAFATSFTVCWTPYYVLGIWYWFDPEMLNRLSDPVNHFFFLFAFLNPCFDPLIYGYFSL
Procedure, shortened: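 Fluorescence kinetics (480 nm excitation, 540 nm emission; 3 min, 1 s steps) report calcium mobilisation in human GnRHR-HEK293 cells in agonist mode. Dye incubation: 1 h, 37 C.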

[4] = target: KiSS-1 receptor (Homo sapiens) (UniProt Q969F8); assay: Human kisspeptin (KISS1R) small molecule agonists, calcium flux assay in KISS1R-HEK293 cells (AID 1920064; active = well fitted curve in the direction sought with a large enough effect in the repeat runs; an effect the other way counts as inactive or inconclusive)
Sequence of KiSS-1 receptor (Homo sapiens) (Q969F8 whole entry, looked up): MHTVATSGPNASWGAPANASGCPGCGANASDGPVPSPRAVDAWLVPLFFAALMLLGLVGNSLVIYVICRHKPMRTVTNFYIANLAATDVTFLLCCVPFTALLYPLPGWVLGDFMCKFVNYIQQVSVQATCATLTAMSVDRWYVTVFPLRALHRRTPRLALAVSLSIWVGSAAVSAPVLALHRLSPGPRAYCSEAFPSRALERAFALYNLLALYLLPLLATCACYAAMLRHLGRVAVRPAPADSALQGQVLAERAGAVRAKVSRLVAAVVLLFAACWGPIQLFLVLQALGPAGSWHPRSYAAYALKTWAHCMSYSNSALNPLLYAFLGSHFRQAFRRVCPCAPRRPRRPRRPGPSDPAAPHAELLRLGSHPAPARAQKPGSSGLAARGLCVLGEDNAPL
Procedure, shortened: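 Measures KISS1R agonism through calcium-sensitive dye fluorescence in stably transfected HEK293 cells, read for 3 min after pin-tool compound delivery; 15-point titrations in triplicate.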

[5] = G protein-coupled receptor (GPCR) small molecule agonists, calcium flux assay: HEK293 wild type cell line counter screen (AID 1920065)
Procedure, shortened: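 Readout: fluorescence at 480 nm excitation/540 nm emission, sampled at 1 s intervals for 3 min. Cells had been cultured 18 h, then dye-loaded 1 h at 37 C before compound or ATP addition.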

[6] = p53 small molecule agonists, cell-based qHTS assay with rat liver microsomes (AID 1963578); also: potency is read from the fitted curve at half-maximal effect
Procedure, shortened: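 Compound in DMSO added to p53RE-bla cells 5 h post-plating; rat microsomes/NADPH 0.5 mg/mL final; 16 h, 37 C; LiveBLAzer 2 h RT.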

[7] = p53 small molecule agonists, cell-based qHTS assay with human liver microsomes: qHTS cell viability counter screen (AID 1963579); also: nearly all actives have a fitted effect of over 45% in size
Procedure, shortened: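 HLM-supplemented (0.5 mg/mL final) and NADPH-supplemented (0.5 mg/mL final) p53RE-bla cultures, 4,000 cells per well, were dosed with compounds in DMSO for 16 h at 37 C; luminescent ATP detection (CellTiter-Glo, 30 min, room temperature) quantified surviving cells.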

[8] = p53 small molecule agonists, cell-based qHTS assay with rat liver microsomes: qHTS cell viability counter screen (AID 1963580); also: nearly all actives have a fitted effect of over 45% in size; also: potency is read from the fitted curve at half-maximal effect
Procedure, shortened: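 Viability is assessed in parallel with the p53 reporter read: HCT-116 p53RE-bla cells receive compounds plus rat microsomes and NADPH (0.5 mg/mL final apiece), incubate 16 h at 37 C, and then CellTiter-Glo luminescence is recorded.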

[9] = p53 small molecule agonists, cell-based qHTS assay: qHTS cell viability counter screen (AID 1963581); also: nearly all actives have a fitted effect of over 45% in size
Procedure, shortened: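 In the same plates used for the p53 bla reporter, HCT-116 cells given compounds for 16 h at 37 C received CellTiter-Glo; luminescence was recorded 30 min later at room temperature.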

[10] = p53 small molecule agonists, cell-based qHTS assay (AID 1963582; active = well fitted activation curve with a large enough effect in the signal ratio in the repeat runs, not every such curve was filed as active; the % refers to the signal ratio; also: potency is read from the fitted curve at half-maximal effect)
Procedure, shortened: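 Compounds are pin-transferred in DMSO onto p53RE-bla cells and incubated 16 h at 37 C. The B/G FRET beta-lactamase substrate is then applied for 2 h at RT and fluorescence recorded.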

[11] = target: 5-hydroxytryptamine receptor 2A (Homo sapiens) (UniProt P28223); assay: 5-hydroxytryptamine receptor 2A (HTR2A) small molecule antagonists, cell-based qHTS assay (AID 1963586); also: nearly all actives have a fitted effect of over 45% in size; also: potency is read from the fitted curve at half-maximal effect
Sequence of 5-hydroxytryptamine receptor 2A (Homo sapiens) (P28223 whole entry, looked up): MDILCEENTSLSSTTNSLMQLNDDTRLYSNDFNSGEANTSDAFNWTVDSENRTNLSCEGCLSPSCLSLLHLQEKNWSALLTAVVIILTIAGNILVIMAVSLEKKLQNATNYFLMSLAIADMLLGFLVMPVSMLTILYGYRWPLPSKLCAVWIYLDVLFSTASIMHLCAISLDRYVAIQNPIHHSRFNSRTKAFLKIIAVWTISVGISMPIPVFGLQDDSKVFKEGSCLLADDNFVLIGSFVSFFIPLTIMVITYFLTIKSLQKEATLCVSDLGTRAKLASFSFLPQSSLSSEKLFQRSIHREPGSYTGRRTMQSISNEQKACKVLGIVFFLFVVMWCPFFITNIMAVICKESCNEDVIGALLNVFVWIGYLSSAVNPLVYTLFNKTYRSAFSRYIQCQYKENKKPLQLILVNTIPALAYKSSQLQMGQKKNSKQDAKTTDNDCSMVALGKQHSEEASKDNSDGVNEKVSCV
Procedure, shortened: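 Antagonist-mode intracellular calcium assay: DOI (4 nM) added after 5 min compound pre-incubation at room temperature to dye-loaded HTR2A-CHO cells. Fluorescence followed for 3 min, sampled every second.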

[12] = target: Muscarinic acetylcholine receptor M1 (Homo sapiens) (UniProt P11229); assay: Cholinergic receptor muscarinic 1 (CHRM1) small molecule antagonists, cell-based qHTS assay (AID 1963588); also: nearly all actives have a fitted effect of over 40% in size; also: potency is read from the fitted curve at half-maximal effect
Sequence of Muscarinic acetylcholine receptor M1 (Homo sapiens) (P11229 whole entry, looked up): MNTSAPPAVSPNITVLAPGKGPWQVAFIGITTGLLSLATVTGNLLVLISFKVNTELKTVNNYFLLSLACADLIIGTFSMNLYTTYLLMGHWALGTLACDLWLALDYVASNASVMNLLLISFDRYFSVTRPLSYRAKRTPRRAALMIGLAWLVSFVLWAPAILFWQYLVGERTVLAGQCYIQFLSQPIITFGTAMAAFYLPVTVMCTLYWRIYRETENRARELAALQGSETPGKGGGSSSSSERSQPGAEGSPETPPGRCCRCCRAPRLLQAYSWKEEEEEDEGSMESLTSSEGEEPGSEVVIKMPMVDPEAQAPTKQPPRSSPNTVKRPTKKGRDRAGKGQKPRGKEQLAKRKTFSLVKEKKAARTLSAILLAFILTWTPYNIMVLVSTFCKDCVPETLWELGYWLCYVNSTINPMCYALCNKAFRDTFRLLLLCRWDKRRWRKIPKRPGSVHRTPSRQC
Procedure, shortened: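 CHRM1-CHO calcium-flux assay, antagonist mode. Cells were seeded 18 h, dye-loaded 1 h at 37 C and given compound for 5 min at RT, then acetylcholine was added at 50nM. FDSS fluorescence was read 3 min; 15 concentrations, three runs.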

[13] = target: Muscarinic acetylcholine receptor M1 (Homo sapiens) (UniProt P11229); assay: Cholinergic receptor muscarinic 1 (CHRM1) small molecule agonists, cell-based qHTS assay (AID 1963589); also: nearly all actives have a fitted effect of over 35% in size
Procedure, shortened: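 Each compound was tested at 15 concentrations across three independent runs on dye-loaded CHO cells stably expressing human CHRM1, reading intracellular calcium fluorescence kinetically at 1 sec intervals.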

[14] = cAMP Responsive Elements (CRE) small molecule agonists, cell-based qHTS assay (AID 1963590)
Procedure, shortened: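 Cell line: CRE-bla HEK 293T; medium DMEM/10% dialyzed FBS/0.1 mM NEAA/1 mM pyruvate/25 mM HEPES; 3 h compound exposure; beta-lactamase FRET readout after 2 h substrate loading at RT.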

[15] = cAMP Responsive Elements (CRE) small molecule antagonists, cell-based qHTS assay (AID 1963591; active = well fitted inhibition curve with a large enough effect in the signal ratio in the repeat runs, not every such curve was filed as active; the % refers to the signal ratio)
Procedure, shortened: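 Inhibition of NKH477-driven (0.25 uM final) CRE-beta-lactamase signal in HEK293T cells, 3 h compound exposure at 37 °C, detected by FRET substrate fluorescence.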

[16] = target: Beta-2 adrenergic receptor (Homo sapiens) (UniProt P07550); assay: Adrenergic beta2 receptor (ADRB2) small molecule antagonists, cell-based qHTS assay (AID 1963592); also: nearly all actives have a fitted effect of over 50% in size; also: potency is read from the fitted curve at half-maximal effect
Sequence of Beta-2 adrenergic receptor (Homo sapiens) (P07550 whole entry, looked up): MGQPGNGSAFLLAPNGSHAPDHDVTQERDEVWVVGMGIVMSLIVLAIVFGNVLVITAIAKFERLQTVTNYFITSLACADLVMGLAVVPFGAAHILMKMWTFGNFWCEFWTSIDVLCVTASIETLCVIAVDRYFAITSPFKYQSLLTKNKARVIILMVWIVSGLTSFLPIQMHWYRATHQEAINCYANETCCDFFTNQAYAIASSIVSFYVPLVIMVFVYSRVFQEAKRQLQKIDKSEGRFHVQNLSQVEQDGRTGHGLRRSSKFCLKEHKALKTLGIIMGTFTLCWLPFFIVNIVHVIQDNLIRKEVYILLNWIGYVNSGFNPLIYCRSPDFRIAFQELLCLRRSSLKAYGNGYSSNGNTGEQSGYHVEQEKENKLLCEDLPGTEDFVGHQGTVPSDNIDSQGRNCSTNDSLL
Procedure, shortened: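 Cells (CHO, stable ADRB2 overexpression) incubated 18-20hr at 37C; compounds added from DMSO; agonist mix (1nM isoproterenol, 100uM IBMX, 25uM Ro-20-1724) added; 0.5hr RT; d2-cAMP and anti-cAMP-cryptate added; 1hr RT; 665/615 nm read.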

[17] = target: D(2) dopamine receptor (Homo sapiens) (UniProt P14416); assay: Dopamine D2 receptor (DRD2) small molecule agonists, cell-based qHTS assay (AID 1963594); also: nearly all actives have a fitted effect of over 35% in size
Sequence of D(2) dopamine receptor (Homo sapiens) (P14416 whole entry, looked up): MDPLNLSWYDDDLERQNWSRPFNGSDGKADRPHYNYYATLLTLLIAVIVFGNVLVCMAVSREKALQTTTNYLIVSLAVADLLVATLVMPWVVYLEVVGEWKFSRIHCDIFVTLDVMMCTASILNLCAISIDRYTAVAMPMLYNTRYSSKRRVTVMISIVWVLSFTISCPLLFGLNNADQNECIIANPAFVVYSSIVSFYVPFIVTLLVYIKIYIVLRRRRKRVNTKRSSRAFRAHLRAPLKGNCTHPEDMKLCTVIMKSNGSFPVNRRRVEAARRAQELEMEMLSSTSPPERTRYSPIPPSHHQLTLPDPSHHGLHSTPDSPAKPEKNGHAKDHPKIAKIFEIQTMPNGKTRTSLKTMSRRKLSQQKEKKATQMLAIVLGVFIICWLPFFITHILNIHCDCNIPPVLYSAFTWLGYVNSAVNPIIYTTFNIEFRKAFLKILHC
Procedure, shortened: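 HEK293 cells stably expressing human DRD2, pre-treated with PDE inhibitor Ro20-1724 (0.1 mM final) and compound 10 min at room temperature, then stimulated with NKH477 (200nM […]) for 30 min. cAMP read by HTRF (665/620 nm).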

[18] = target: D(2) dopamine receptor (Homo sapiens) (UniProt P14416); assay: Dopamine D2 receptor (DRD2) small molecule antagonists, cell-based qHTS assay (AID 1963595; active = well fitted inhibition curve with a large enough effect in the signal ratio in the repeat runs, with a control signal flat; the % refers to the signal ratio; also: potency is read from the fitted curve at half-maximal effect)
Procedure, shortened: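 HEK293 cells stably expressing DRD2 were preincubated with 0.1 mM Ro20-1724, then with compound for 10 min at room temperature. Cells were stimulated with 200 nM NKH477 plus 12 nM quinpirole for 30 min, and cAMP was read by HTRF.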

[19] = target: 5-hydroxytryptamine receptor 2A (Homo sapiens) (UniProt P28223); assay: 5-hydroxytryptamine receptor 2A (HTR2A) small molecule agonists, cell-based qHTS assay (AID 1963587); also: nearly all actives have a fitted effect of over 30% in size
Procedure, shortened: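 CHO cells stably expressing human HTR2A, plated 18 h, loaded with calcium dye 1 h at 37 C. Agonist mode: compounds added and intracellular calcium fluorescence recorded kinetically for 2 min at 1 sec intervals.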

[20] = target: Beta-2 adrenergic receptor (Homo sapiens) (UniProt P07550); assay: Adrenergic beta2 receptor (ADRB2) small molecule agonists, cell-based qHTS assay (AID 1963593);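 also: CHO cells stably overexpressing human ADRB2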
Procedure, shortened: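 CHO cells stably over-expressing ADRB2 were plated overnight at 37C, then dosed with compounds plus a stimulation mix containing 100uM IBMX and 25uM Ro-20-1724 for 0.5hr at room temperature. cAMP was measured by HTRF competition, 1hr.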

Measured: Potency

O=C1NCCN1
not listed: [19] | [20]
inactive: all other assays above

CC1(C)[C@@H](OC(=O)CCC(=O)O)CC[C@]2(C)[C@H]3C(=O)C=C4[C@@H]5C[C@@](C)(C(=O)O)CC[C@]5(C)CC[C@@]4(C)[C@]3(C)CC[C@@H]12
not listed: [10] | [20]
inactive: all other assays above

C=C(C)C(=O)OCCOC(=O)CC(C)=O
not listed: [11] | [14] | [15] | [20]
inactive: all other assays above

C[C@@H]1C[C@H]2[C@@H]3CCC4=CC(=O)C=C[C@]4(C)[C@@]3(Cl)[C@@H](O)C[C@]2(C)[C@@]1(OC(=O)c1ccco1)C(=O)CCl
not listed: [14] | [16] | [20]
inactive: all other assays above

O=C(O)CCc1nc2ccccc2[nH]1
not listed: [20]
inactive: all other assays above

Cc1onc(-c2c(Cl)cccc2Cl)c1C(=O)Cl
not listed: [11] | [14] | [16]
inactive: all other assays above

CC(=O)OCCC(C)CC(C)(C)C (centres undefined)
not listed: [16]
inactive: all other assays above

COC(=O)c1cc(Cl)ccc1[N+](=O)[O-]
not listed: [14] | [15] | [20]
inactive: all other assays above

C[C@@H]1C[C@H]2[C@@H]3C[C@H](F)C4=CC(=O)C(Cl)=C[C@]4(C)[C@@]3(F)[C@@H](O)C[C@]2(C)[C@@]1(O)C(=O)CO
not listed: [11] | [20]
inactive: all other assays above

O=C1c2ccccc2Cc2ccccc21
active: [2] 61.6 µM
not listed: [11] | [12] | [14] | [15] | [20]
inactive: all other assays above

CC/C(C)=N\O[Si](C)(O/N=C(\C)CC)O/N=C(\C)CC
active: [12] 3.39 µM
not listed: [11] | [16] | [20]
inactive: all other assays above

C[C@@H](O)C(=O)O
not listed: [11] | [12] | [13] | [15] | [16] | [19] | [20]
inactive: all other assays above

CNCc1cc(F)ccc1Oc1ccc(Cl)c(Cl)c1
active: [1] 27.3 µM | [11] 0.266 µM
not listed: [12] | [15] | [17] | [18] | [19]
inactive: all other assays above

CC(C)c1ccccc1N
not listed: [16] | [20]
inactive: all other assays above

CCOc1ccccc1OCC1CNCCO1 (centres undefined)
not listed: [11] | [15] | [16] | [17] | [19] | [20]
inactive: all other assays above

CC1CC(=O)NN=C1c1ccc(NCC(C)(C)NCC(O)COc2cc(Cl)ccc2C#N)cc1 (centres undefined)
active: [16] 5.31 µM
not listed: [14] | [15] | [17] | [20]
inactive: all other assays above

CC(C)(C)C(=O)c1ccccc1
not listed: [12] | [20]
inactive: all other assays above

CC(C)N(C)C
not listed: [11] | [19] | [20]
inactive: all other assays above

Cc1cc(NC(=O)C(=O)O)cc(C)c1Oc1ccc(O)c2c1CCC2
not listed: [13] | [15] | [17]
inactive: all other assays above

O=C1CCCc2c1cc1ccc3cccc4ccc2c1c34
active: [2] 34.8 µM
not listed: [9] | [10] | [12] | [14] | [16] | [17] | [18] | [20]
inactive: all other assays above

O=c1[nH]c(=O)n([C@H]2C[C@H](O)[C@@H](CO)O2)cc1F
active: [10] 0.446 µM
not listed: [9] | [11] | [12] | [13] | [14] | [17] | [19] | [20]
inactive: all other assays above

O=C1NC2CCCCN2C12CCN(CCCN1c3ccccc3CCc3ccc(Cl)cc31)CC2 (centres undefined)
active: [1] 29.8 µM | [11] 0.0365 µM | [12] 1.3 µM | [18] 0.335 µM
not listed: [10] | [14] | [15] | [16]
inactive: all other assays above

NC(=O)N1C(=O)C(C(=O)c2cc(Cl)cs2)c2cc(F)c(Cl)cc21 (centres undefined)
active: [1] 24.3 µM
not listed: [10] | [11] | [12] | [14] | [15] | [16] | [19] | [20]
inactive: all other assays above

CCc1c2c(nc3ccc(OC(=O)N4CCC(N5CCCCC5)CC4)cc13)-c1cc3c(c(=O)n1C2)COC(=O)[C@]3(O)CC
active: [6] 0.0178 µM | [8] 1.26 µM | [10] 5 µM
not listed: [9] | [11] | [12] | [13] | [15] | [19] | [20]
inactive: all other assays above

CCc1cc(C2=C(C(=O)O)N(c3ccccc3C(F)(F)F)S(=O)(=O)c3ccccc32)cc2c1OCO2
not listed: [10] | [13] | [14] | [15] | [17] | [20]
inactive: all other assays above

Nc1nc(F)nc2c1ncn2[C@@H]1O[C@H](CO)[C@@H](O)[C@@H]1O
not listed: [10] | [11] | [12] | [13] | [14] | [19] | [20]
inactive: all other assays above

CN(C)c1ccc(N=NS(=O)(=O)O)cc1
active: [2] 25.6 µM
not listed: [10] | [14] | [15] | [16] | [18] | [19] | [20]
inactive: all other assays above

CCOC(=O)NCCOc1ccc(Oc2ccccc2)cc1
active: [12] 29.8 µM
not listed: [10] | [15] | [16]
inactive: all other assays above

CCCCCC=CCC=CCCCCCCCC(=O)OCC
active: [2] 29.8 µM
not listed: [9] | [12] | [13] | [14] | [15] | [17] | [20]
inactive: all other assays above
